Results filed as inconclusive are left out. Activity calls are given as the source filed them. Calls follow the shape of the dose curve; as a rule, active = well fitted inhibition curve with a large enough effect; inconclusive = small, poorly fitted or top-dose-only effect; inactive = flat fitted curve, though single readings scatter.
The compounds below were run on Zika virus NS2B-NS3 protease (assay: Primary screen GU AMC qHTS for Zika virus inhibitors (AID 1347154; also: nearly all actives have a fitted effect of over 70% in size;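 as to activity change, negative = inhibition: 0% = no-inhibitor control and -100% = no-enzyme control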)). Settings: Zika NS2B-NS3 unlinked protease, AMC fluorogenic substrate; series mostly up to 54.1 µM; activity change, negative = inhibition: at the top concentration.
In short: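 Unlinked Zika NS2B hydrophilic domain/NS3 protease domain noncovalent complex (25 nM final) in 10 mM Tris-HCl pH 8.0, 0.01% Tween 20, with AMC peptide substrate. Fluorescence (ex 340, em 450 nm) change over 15 min, room temperature; percent inhibition fitted to 4-parameter Hill equation.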
Potency is read from the fitted curve at half-maximal effect.

| Structure (SMILES) | activity change, negative = inhibition | Potency |
| --- | --- | --- |
| CCN(CC)CCN1C(=O)CN=C(c2ccccc2F)c2cc(Cl)ccc21 | 5.57% (inactive) | – |
| COc1ccc2c(c1OC)CN1CCc3cc4c(cc3C1C2)OCO4 (stereo not given) | – | inactive |
| CN1C(=S)CN=C(c2ccccc2)c2cc(Cl)ccc21 | 4.75% (inactive) | – |
| C[C@@H]1[C@@H](CC(C[C@H]2O[C@@H]3O[C@]4(C)CC[C@@H]5[C@H](C)CC[C@@H]([C@H]2C)[C@@]35OO4)C[S+](=O)([O-])c2ccc(COC(=O)N(C)C)cc2)O[C@@H]2O[C@]3(C)CC[C@H]4[C@H](C)CC[C@@H]1[C@@]24OO3 (stereo not given in full) | 4.33% (inactive) | – |
| CC(C)(N)Cc1ccc(Cl)cc1 | -3.06% (inactive) | – |
| CC(C)CC(N(C)C)C1(c2ccc(Cl)cc2)CCC1 (stereo not given) | – | inactive |
| C=C(C)[C@H]1Cc2c(ccc3c2O[C@@H]2COc4cc(OC)c(OC)cc4[C@@H]2C3=O)O1 | – | inactive |
| CC1NCCOC1c1ccccc1 (stereo not given) | 1.25% (inactive) | – |
| CC(C)=CC1C(C(=O)OCc2cccc(Oc3ccccc3)c2)C1(C)C (stereo not given) | -10.3% (inactive) | – |
| CC(C)(C)NCC(O)c1cc(Cl)c(N)c(Cl)c1 (stereo not given) | 0.145% (inactive) | – |
| C=CCN1CC[C@]23c4c5ccc(O)c4O[C@H]2C(=O)CC[C@@]3(O)[C@H]1C5 | -0.604% (inactive) | – |
| NP(N)(=O)NC(=O)c1ccc(F)cc1 | – | inactive |
| C#CCOC(C(=O)OCCN(C)C)(c1ccccc1)c1ccccc1 | 0.547% (inactive) | – |
| Cc1ccc(-c2nc3ccc(C)cn3c2CC(=O)N(C)C)cc1 | – | 31.6 µM (active) |
| N[C@@H]1C[C@H]1c1ccccc1 | -3.34% (inactive) | – |
